Results from the OligoGym collection.

The sequences below were run against AGAP3 (assay: pooled miR-30 sensor sort-seq; sequence = guide strand). Settings: shRNA.
Note: reference of the scale not given here.

| Sequence | sensor-assay potency score (higher = more potent) |
| --- | --- |
| TACTTCTTCTTCCACTCCTTGT | -0.51 |
| TACACAAACATAAATATTCCAA | -0.597 |
| TCGCAGTCGATACAAAAGCTGT | -1.8 |
| TTCATCTCGGATCAGCAGCAGG | -1.26 |
| TCTGCTGTCGTCGATAACCCGG | -1.3 |
| ATACTTCTTCTTCCACTCCTTG | -0.733 |
| TTAAGCTCCGGTACGGAGCGGC | -0.14 |
| TGGAACTGAGTACCTCAGCTGG | -1.58 |
| TACCAGATGAGCAGCTGCGTGA | -0.56 |
| TTCCCTGGCACTTTCACCGTTG | -0.316 |
| ATTGGGTGCATCGCAGTCGATA | -1.38 |
| TTGTACACCGTCTGGAAACTGA | -0.718 |

What follows are sequences tested against AGBL5 in the same assay as above. Settings: shRNA.

| Sequence | sensor-assay potency score (higher = more potent) |
| --- | --- |
| TTCTTCTCTGAGAAATTGCAGC | -0.823 |
| TTGTAGATTGCAACACGGCCGC | -0.607 |
| AATAGTTCCACAGTGTATCTGG | 0.759 |
| TTGTAGTTGCATTCAAGTGTGT | 0.25 |
| TTTAGGGACAAAACAAACCTCA | -0.454 |
| TTGCATTCAAGTGTGTAGCTGT | 0.765 |
| TAGATTAGTAAGGCTGCTGTGC | -0.537 |
| TTCCGTTTCAGCACAGTCTGGT | 0.615 |
| TTTCAGCACAGTCTGGTCGGGT | -0.447 |
| ATCTACACGAAGTCCATCCAGA | -1.07 |
| TTGAAGACAAAGCTAGATGGAG | -0.419 |
| TTTGGAAGCATGTCCATGCAGG | -0.608 |

What follows are sequences tested against AGPAT6 in the same assay as above. Settings: shRNA.

| Sequence | sensor-assay potency score (higher = more potent) |
| --- | --- |
| TTCATCTGCCTCTCTAGTCATG | -1.09 |
| TAAGTGAACATGTTTACTCATG | -1.14 |
| TACTACTACCACTTCGACGAAT | -0.506 |
| ATACTTGATAGCAACAGGGTAA | -0.725 |
| TTGAACATCATCACCGATGTAT | 0.749 |
| TATTGATGCAGGTTCCTTCTGG | -0.00526 |
| TTTTTGAACATCATCACCGATG | -0.209 |
| TCTCTTTGATCTCTTCTTCTAG | -0.219 |
| TTCTAGTGAAGTGGGATCCTTT | -0.0261 |
| TTGATCTCTTCTTCTAGTGAAG | -1.1 |
| AAGATGATCACATCGATCGGTG | -0.372 |
| TCTTCTTCTAGTGAAGTGGGAT | -0.236 |
